What all share (assay): PBM; 200 nM protein, PBS
Conditions in all cases: dsDNA, one strand shown

The target of test [1] is T1, SIX6 (Homo sapiens, UniProt O95475 114-200, L167I).
T1 sequence: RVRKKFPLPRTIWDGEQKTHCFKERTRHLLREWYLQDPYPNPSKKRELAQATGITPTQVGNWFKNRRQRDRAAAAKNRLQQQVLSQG

Test [2] deals with T2, SIX6 (Homo sapiens, UniProt O95475 114-200, L143V).
T2 sequence: T1 sequence with L30V, I54L

Test [3] addresses T3, SIX6 (Homo sapiens, UniProt O95475 114-200, H141N).
T3 sequence: T1 sequence with H28N, I54L

Test [4] concerns the target T4, SIX6 (Homo sapiens, UniProt O95475 114-200, T165P).
T4 sequence: T1 sequence with T52P, I54L

Test [5] deals with T5, SIX6 (Homo sapiens, UniProt O95475 114-200, L167M).
T5 sequence: T1 sequence with I54M

Test [6] deals with T6, SIX6 (Homo sapiens, UniProt O95475 114-200, L143M).
T6 sequence: T1 sequence with L30M, I54L

Test [7] deals with T7, SIX6 (Homo sapiens, UniProt O95475 114-200, L143I).
T7 sequence: T1 sequence with L30I, I54L

For test [8], the target named is T8, SIX6 (Homo sapiens, UniProt O95475 114-200, T165G).
T8 sequence: T1 sequence with T52G, I54L

For test [9], the target named is T9, SIX6 (Homo sapiens, UniProt O95475 114-200, T139Q).
T9 sequence: T1 sequence with T26Q, I54L

In test [10] the target is T10, NKX2-6 (Homo sapiens, UniProt A6NCS4 118-204, R150C).
T10 sequence: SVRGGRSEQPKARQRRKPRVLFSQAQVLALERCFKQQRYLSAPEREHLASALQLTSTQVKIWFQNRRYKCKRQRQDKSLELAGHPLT

The target of test [11] is T11, SIX6 (Homo sapiens, UniProt O95475 114-200, T165A).
T11 sequence: T1 sequence with T52A, I54L

In test [12] the target is T12, SIX6 (Homo sapiens, UniProt O95475 114-200, L167V).
T12 sequence: T1 sequence with I54V

Test [13] has as its target T13, SIX6 (Homo sapiens, UniProt O95475 114-200).
T13 sequence: T1 sequence with I54L

The target of test [14] is T14, SIX6 (Homo sapiens, UniProt O95475 114-200, T165I).
T14 sequence: T1 sequence with T52I, I54L

In test [15] the target is HOXA2 (Homo sapiens, UniProt O43364 129-215, R185T).
Test [16] concerns the target ALX1 (Homo sapiens, UniProt Q15699 118-204, L144V).
Test [17] has as its target ALX3 (Homo sapiens, UniProt O95076 139-225, N203Q).
In test [18] the target is HOXA2 (Homo sapiens, UniProt O43364 129-215, R185K).
The target in test [19] is ALX1 (Homo sapiens, UniProt Q15699 118-204, L144R).
Test [20] concerns the target ALX3 (Homo sapiens, UniProt O95076 139-225).
For test [21], the target named is ALX3 (Homo sapiens, UniProt O95076 139-225, L168Q).
Test [22] has as its target ALX3 (Homo sapiens, UniProt O95076 139-225, L168V).
Test [23] concerns the target HOXA2 (Homo sapiens, UniProt O43364 129-215, Y150S).
The target of test [24] is ALX1 (Homo sapiens, UniProt Q15699 118-204).
Test [25] has as its target ALX3 (Homo sapiens, UniProt O95076 139-225, N203S).
Test [26] addresses HOXA2 (Homo sapiens, UniProt O43364 129-215).
Test [27] has as its target HOXC10 (Homo sapiens, UniProt Q9NYD6 254-340).
The target in test [28] is ALX4 (Homo sapiens, UniProt Q9H161 200-286).
For test [29], the target named is ALX4 (Homo sapiens, UniProt Q9H161 200-286, Q225E).
Test [30] has as its target T15, NKX2-6 (Homo sapiens, UniProt A6NCS4 118-204).
T15 sequence: T10 sequence with C33R

Test [31] has as its target HOXC10 (Homo sapiens, UniProt Q9NYD6 254-340, K271E).
Test [32] deals with T16, NKX2-6 (Homo sapiens, UniProt A6NCS4 118-204, F151L).
T16 sequence: T10 sequence with C33R, F34L

Residue numbers refer to the chain shown, from its start.

HOXA2 (Homo sapiens, UniProt O43364 129-215, R185K), sequence (O43364 129-215 R185K): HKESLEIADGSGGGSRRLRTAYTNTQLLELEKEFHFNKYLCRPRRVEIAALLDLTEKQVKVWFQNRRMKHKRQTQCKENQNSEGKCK
HOXA2 (Homo sapiens, UniProt O43364 129-215), sequence (O43364 129-215): as the sequence (O43364 129-215 R185K) above, with K57R counted along it
HOXA2 (Homo sapiens, UniProt O43364 129-215, R185T), sequence (O43364 129-215 R185T): as the sequence (O43364 129-215 R185K) above, with K57T counted along it
HOXA2 (Homo sapiens, UniProt O43364 129-215, Y150S), sequence (O43364 129-215 Y150S): as the sequence (O43364 129-215 R185K) above, with Y22S, K57R counted along it
ALX3 (Homo sapiens, UniProt O95076 139-225, N203Q), sequence (O95076 139-225 N203Q): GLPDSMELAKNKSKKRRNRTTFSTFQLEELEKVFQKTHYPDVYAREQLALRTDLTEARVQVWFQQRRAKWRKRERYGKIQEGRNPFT
ALX3 (Homo sapiens, UniProt O95076 139-225, L168V), sequence (O95076 139-225 L168V): as the sequence (O95076 139-225 N203Q) above, with L30V, Q65N counted along it
ALX4 (Homo sapiens, UniProt Q9H161 200-286), sequence (Q9H161 200-286): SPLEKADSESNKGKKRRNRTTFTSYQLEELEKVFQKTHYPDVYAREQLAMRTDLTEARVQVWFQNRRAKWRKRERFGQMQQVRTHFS
ALX1 (Homo sapiens, UniProt Q15699 118-204, L144R), sequence (Q15699 118-204 L144R): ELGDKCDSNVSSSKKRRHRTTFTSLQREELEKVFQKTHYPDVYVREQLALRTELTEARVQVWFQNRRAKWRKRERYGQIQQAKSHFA
HOXC10 (Homo sapiens, UniProt Q9NYD6 254-340, K271E), sequence (Q9NYD6 254-340 K271E): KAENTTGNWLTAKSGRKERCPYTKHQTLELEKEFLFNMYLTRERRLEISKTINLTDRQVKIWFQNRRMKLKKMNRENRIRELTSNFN
ALX1 (Homo sapiens, UniProt Q15699 118-204), sequence (Q15699 118-204): as the sequence (Q15699 118-204 L144R) above, with R27L counted along it
HOXC10 (Homo sapiens, UniProt Q9NYD6 254-340), sequence (Q9NYD6 254-340): as the sequence (Q9NYD6 254-340 K271E) above, with E18K counted along it
ALX1 (Homo sapiens, UniProt Q15699 118-204, L144V), sequence (Q15699 118-204 L144V): as the sequence (Q15699 118-204 L144R) above, with R27V counted along it
ALX3 (Homo sapiens, UniProt O95076 139-225, L168Q), sequence (O95076 139-225 L168Q): as the sequence (O95076 139-225 N203Q) above, with L30Q, Q65N counted along it
ALX3 (Homo sapiens, UniProt O95076 139-225), sequence (O95076 139-225): as the sequence (O95076 139-225 N203Q) above, with Q65N counted along it
ALX4 (Homo sapiens, UniProt Q9H161 200-286, Q225E), sequence (Q9H161 200-286 Q225E): as the sequence (Q9H161 200-286) above, with Q26E counted along it
ALX3 (Homo sapiens, UniProt O95076 139-225, N203S), sequence (O95076 139-225 N203S): as the sequence (O95076 139-225 N203Q) above, with Q65S counted along it

Consider CCCGGGAC, for which the binding signal in test [1] is 8.81 upbm affinity estimate (log intensity, higher = more binding, comparable within an allelic series); in test [2], 9.03 upbm affinity estimate (log intensity, higher = more binding, comparable within an allelic series); in test [3], 8.97 upbm affinity estimate (log intensity, higher = more binding, comparable within an allelic series); in [4], 8.99 upbm affinity estimate (log intensity, higher = more binding, comparable within an allelic series); in [5], 9.01 upbm affinity estimate (log intensity, higher = more binding, comparable within an allelic series); in test [6] it was 9.18 upbm affinity estimate (log intensity, higher = more binding, comparable within an allelic series). In addition, the binding signal was 9.04 upbm affinity estimate (log intensity, higher = more binding, comparable within an allelic series) in [7]; 9.17 upbm affinity estimate (log intensity, higher = more binding, comparable within an allelic series) in test [8]; 9.14 upbm affinity estimate (log intensity, higher = more binding, comparable within an allelic series) in test [9]; 9.29 upbm affinity estimate (log intensity, higher = more binding, comparable within an allelic series) in [10]; 9.12 upbm affinity estimate (log intensity, higher = more binding, comparable within an allelic series) in test [11]; 8.96 upbm affinity estimate (log intensity, higher = more binding, comparable within an allelic series) in test [12]. Further, the binding signal in test [13] is 9.07 upbm affinity estimate (log intensity, higher = more binding, comparable within an allelic series); in [14] it was 9.02 upbm affinity estimate (log intensity, higher = more binding, comparable within an allelic series).
Regarding AGCCGGCT, the binding signal was 9.39 upbm affinity estimate (log intensity, higher = more binding, comparable within an allelic series) in test [1]; 9.1 upbm affinity estimate (log intensity, higher = more binding, comparable within an allelic series) in [2]; 9.34 upbm affinity estimate (log intensity, higher = more binding, comparable within an allelic series) in [3]; 8.96 upbm affinity estimate (log intensity, higher = more binding, comparable within an allelic series) in [4]; 9.33 upbm affinity estimate (log intensity, higher = more binding, comparable within an allelic series) in test [5]; 9.42 upbm affinity estimate (log intensity, higher = more binding, comparable within an allelic series) in test [6]. The binding signal is 9.2 upbm affinity estimate (log intensity, higher = more binding, comparable within an allelic series) in [7]; 9.33 upbm affinity estimate (log intensity, higher = more binding, comparable within an allelic series) in test [8]; 7.56 upbm affinity estimate (log intensity, higher = more binding, comparable within an allelic series) in [15]; 9.36 upbm affinity estimate (log intensity, higher = more binding, comparable within an allelic series) in [9]; 6.54 upbm affinity estimate (log intensity, higher = more binding, comparable within an allelic series) in test [16]; 7.78 upbm affinity estimate (log intensity, higher = more binding, comparable within an allelic series) in [17]. The binding signal was 9.35 upbm affinity estimate (log intensity, higher = more binding, comparable within an allelic series) in test [11]; 10.5 upbm affinity estimate (log intensity, higher = more binding, comparable within an allelic series) in test [18]; 6.74 upbm affinity estimate (log intensity, higher = more binding, comparable within an allelic series) in test [19]; 9.33 upbm affinity estimate (log intensity, higher = more binding, comparable within an allelic series) in test [12]; 8.13 upbm affinity estimate (log intensity, higher = more binding, comparable within an allelic series) in test [20]; 9.39 upbm affinity estimate (log intensity, higher = more binding, comparable within an allelic series) in test [13]. Moreover, the binding signal is 7.76 upbm affinity estimate (log intensity, higher = more binding, comparable within an allelic series) in test [21]; 9.26 upbm affinity estimate (log intensity, higher = more binding, comparable within an allelic series) in test [14]; 7.76 upbm affinity estimate (log intensity, higher = more binding, comparable within an allelic series) in [22]; 10.2 upbm affinity estimate (log intensity, higher = more binding, comparable within an allelic series) in test [23]; 6.76 upbm affinity estimate (log intensity, higher = more binding, comparable within an allelic series) in test [24]; 7.77 upbm affinity estimate (log intensity, higher = more binding, comparable within an allelic series) in [25]. In addition, the binding signal in test [26] is 7.61 upbm affinity estimate (log intensity, higher = more binding, comparable within an allelic series).
Turning to CCCCGGGG, the binding signal is 9.12 upbm affinity estimate (log intensity, higher = more binding, comparable within an allelic series) in test [1]; 8.92 upbm affinity estimate (log intensity, higher = more binding, comparable within an allelic series) in test [2]; 9.9 upbm affinity estimate (log intensity, higher = more binding, comparable within an allelic series) in test [27]; 8.16 upbm affinity estimate (log intensity, higher = more binding, comparable within an allelic series) in test [28]; 9.16 upbm affinity estimate (log intensity, higher = more binding, comparable within an allelic series) in test [3]; 8.88 upbm affinity estimate (log intensity, higher = more binding, comparable within an allelic series) in [4]. Also, the binding signal in [5] is 9.05 upbm affinity estimate (log intensity, higher = more binding, comparable within an allelic series); in test [6] it was 9.06 upbm affinity estimate (log intensity, higher = more binding, comparable within an allelic series); in test [7], 8.94 upbm affinity estimate (log intensity, higher = more binding, comparable within an allelic series); in [29] it was 8.02 upbm affinity estimate (log intensity, higher = more binding, comparable within an allelic series); in [8], 9.11 upbm affinity estimate (log intensity, higher = more binding, comparable within an allelic series); in test [15] it was 6.97 upbm affinity estimate (log intensity, higher = more binding, comparable within an allelic series). Further, the binding signal was 9.14 upbm affinity estimate (log intensity, higher = more binding, comparable within an allelic series) in [9]; 9.14 upbm affinity estimate (log intensity, higher = more binding, comparable within an allelic series) in test [11]; 9.57 upbm affinity estimate (log intensity, higher = more binding, comparable within an allelic series) in [30]; 10.1 upbm affinity estimate (log intensity, higher = more binding, comparable within an allelic series) in [18]; 9.91 upbm affinity estimate (log intensity, higher = more binding, comparable within an allelic series) in test [31]; 9.05 upbm affinity estimate (log intensity, higher = more binding, comparable within an allelic series) in test [12]. For the same sequence, the binding signal was 9.11 upbm affinity estimate (log intensity, higher = more binding, comparable within an allelic series) in [13]; 9.08 upbm affinity estimate (log intensity, higher = more binding, comparable within an allelic series) in test [14]; 9.2 upbm affinity estimate (log intensity, higher = more binding, comparable within an allelic series) in test [32]; 10.4 upbm affinity estimate (log intensity, higher = more binding, comparable within an allelic series) in [23]; 7.1 upbm affinity estimate (log intensity, higher = more binding, comparable within an allelic series) in [26].

Values taken from PMC11006913.
